One may read the inhibition as the change of the read-out against control, counted positive when it falls.

Hit rate of the full screen: of about 290,000 compounds, about 2,200 (0.76%) were called active. What follows is part of a selection rich in actives, with near analogues and random picks from the rest. A number with no mark means an inactive call. Cut-off read from the data, not from the text of the source: active = inhibition above about 30%; inconclusive = no clear call, values can overlap the other calls; inactive = below that.

Chain of Protein RecA (Mycobacterium tuberculosis (strain ATCC 25618 / H37Rv)) (P9WHJ3 whole entry, looked up): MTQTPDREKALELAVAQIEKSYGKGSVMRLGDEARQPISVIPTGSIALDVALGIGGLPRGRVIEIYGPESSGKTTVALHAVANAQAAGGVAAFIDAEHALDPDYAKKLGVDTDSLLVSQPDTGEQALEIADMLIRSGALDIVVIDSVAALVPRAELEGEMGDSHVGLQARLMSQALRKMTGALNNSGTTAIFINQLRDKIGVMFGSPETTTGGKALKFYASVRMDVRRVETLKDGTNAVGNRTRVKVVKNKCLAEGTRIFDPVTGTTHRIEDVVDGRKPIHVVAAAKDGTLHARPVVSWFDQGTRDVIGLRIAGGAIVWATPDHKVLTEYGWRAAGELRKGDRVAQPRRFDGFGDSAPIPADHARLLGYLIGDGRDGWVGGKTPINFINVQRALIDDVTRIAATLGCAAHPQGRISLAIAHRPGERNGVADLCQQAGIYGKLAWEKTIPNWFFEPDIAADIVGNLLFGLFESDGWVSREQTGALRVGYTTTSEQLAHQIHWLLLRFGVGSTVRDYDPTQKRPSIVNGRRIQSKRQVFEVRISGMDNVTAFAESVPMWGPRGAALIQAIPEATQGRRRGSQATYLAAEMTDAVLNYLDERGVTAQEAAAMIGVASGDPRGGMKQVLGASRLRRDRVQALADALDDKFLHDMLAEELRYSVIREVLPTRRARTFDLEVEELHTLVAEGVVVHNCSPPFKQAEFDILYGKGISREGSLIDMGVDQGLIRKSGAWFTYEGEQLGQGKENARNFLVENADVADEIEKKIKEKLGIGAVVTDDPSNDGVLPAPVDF

The assay has as its target Protein RecA (Mycobacterium tuberculosis (strain ATCC 25618 / H37Rv)) (UniProt P9WHJ3). In words: Mtb RecA intein splicing inhibitors, primary screen, biochemical, fluorescence, HTS (AID 2221).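 Note: 0% = vehicle wells and 100% = reference inhibitor control wells.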 Particulars: cell-free RecA intein splicing, hits give high values, concentration not given here.
`CCN(CC)c1ccc2cc(C(N)=O)/c(=N\NC(=O)c3ccncc3)oc2c1`: the inhibition is -24.7%.
As for `CC(=O)Nc1ccc(N2C(=O)CC(Sc3nccc(C)n3)C2=O)cc1` (centres undefined), the figure is -1.08%; as for `COc1ccccc1N1CCN(S(=O)(=O)c2ccc(Cl)cc2)CC1`, 13.3%.
Then `Cc1ccc(S(=O)(=O)CC(=O)Nc2nnc(C)s2)cc1`, with -0.704%; and `O=C(O)CSc1c2c(nc3cc(C(=O)Nc4cccc(C(F)(F)F)c4)ccc13)CCCC2`, with 45.1% (active); and `Cc1ccc(SC(CC(=O)c2ccc(C(C)(C)C)cc2)C(=O)O)cc1` (centres undefined), with 8.11%.
Consider `COC(=O)c1cn(C(=O)c2ccc(Cl)cc2)c2ccccc12`, for which the inhibition is -1.64%.
Regarding `COCCNC(=O)COc1ccc(N(C)S(=O)(=O)c2ccc3ccccc3c2)cc1`, the inhibition is 2.67%.
Then `Cc1c(-c2nn(C)c(=O)c3ccccc23)oc2ccc(F)cc2c1=O`, with 88.2% (active); and `O=C(O)c1cccc(N2C(=O)Nc3ccccc3N2O)c1`, with -5.4%.
Then `CC(C)(C)OC(=O)NC(Cc1ccccc1)C(=O)NC(CSC1CCCCO1)C(=O)NN` (centres undefined), with -1.13%; and `CC(OC(=O)c1ccccc1OCc1ccc(Cl)cc1)C(N)=O` (centres undefined), with -4.29%; and `COc1cc(C2C(C#N)=C(N)Oc3n[nH]c(-c4ccccn4)c32)cc(OC)c1OC` (centres undefined), with 17.2%.
As for `Cc1ccc(N(Cc2cc3ccccc3[nH]c2=O)C(=O)c2cccs2)cc1`, the figure is 0.4%.
For `Cc1cc(NC(=O)CCC2COc3ccccc3O2)no1` (centres undefined), the inhibition is 2.09%.
With `O=C(CN1C(=O)C2C3C=CC(C3)C2C1=O)Nc1nc(-c2ccccn2)cs1` (centres undefined), the inhibition is -1.82%.
In the case of `Cc1nn(-c2ccccc2)c(C)c1NC(=O)COC(=O)c1cc(Cl)ccc1O`, the inhibition was 0.496%.
Then `Cc1nc(-c2ccccc2)sc1C1(C)CC(c2cccnc2)=NO1` (centres undefined), with 1.29%; and `CCc1ccc(C2C(C#N)=C(N)Oc3n[nH]c(CC(=O)OC)c32)cc1` (centres undefined), with 63.8% (active).
As for `COc1ccc(N2CCN(C(=O)C3CCN(S(=O)(=O)c4ccc(C)cc4)CC3)CC2)cc1`, the figure is -2.81%; as for `NNC(=O)C1CC(O)CN1S(=O)(=O)c1ccc(Cl)cc1` (centres undefined), 0.0391%.
As for `COc1ccc(/C=C2/C(=O)OCc3cc(OC)c(OC)cc32)c(OC)c1`, the inhibition was -0.742%.
As for `O=C(CN1CCc2cc3c(cc2C1)OCCCO3)Nc1ccccc1`, the figure is 1.99%.
Then `COC(=O)c1nc(NC(=O)c2ccc(C(C)(C)C)cc2)n[nH]1`, with 32.8% (active); and `Cc1cc(C=O)c(C)n1-c1ccc(NC2CCCCC2)c([N+](=O)[O-])c1`, with 15.3%; and `CSc1ccc(S(=O)(=O)NCC(=O)OCC(=O)NC2(C#N)CCCCC2)cc1[N+](=O)[O-]`, with 1.65%.
As for `O=C(CN1CCCC1)Nc1sc2c(c1C(=O)Nc1ccccc1)CCCC2`, the figure is -1.42%.
On to `Cn1cnc2c1c(=O)n(Cc1ccccc1C#N)c(=O)n2C`, for which the inhibition was -5.24%.
Then `COc1cc(OC)c(S(=O)(=O)Nc2ccccc2C(=O)O)cc1S(=O)(=O)Nc1ccccc1C(=O)O`, with -1.6%; and `CCc1ccc2nc(Nc3ncc(C(C)=O)c(C)n3)nc(C)c2c1`, with 1.55%; and `CCOC(=O)CN1C(=O)C(=O)c2cc(C)ccc21`, with 1.57%.
With `CC1=NN(c2ccccc2)C(=O)C1C(=O)c1ccc([N+](=O)[O-])cc1` (centres undefined), the inhibition is 5.51%.
With `COc1ccc(-c2csc(Cc3nc(O)cs3)n2)cc1`, the inhibition is 8.96%.
As to `O=c1oc2ccccc2cc1-c1csc(Nc2ccc(O)cc2)n1`, the inhibition is -3.92%.
As for `CCCNC(=O)CSc1nc(Cc2ccccc2)nc2ccccc12`, the figure is 15.4%; as for `O=C(Nc1ccccc1)c1nnsc1S(=O)(=O)c1ccc(Cl)cc1`, 70% (active); as for `S=C(Nc1ccc(Cl)cc1Cl)N1CCCC1`, -0.599%.
As to `COc1cc(/C=C2/C(=O)NN(c3cccc(Cl)c3)C2=O)cc(Br)c1O`, the inhibition was 9.85%.
Consider `O=C1/C(=C\c2ccc3c(c2)OCO3)N2CCC1CC2`, for which the inhibition is -0.267%.
Consider `O=C(Oc1ccccc1C(=S)N1CCCCC1)c1cc([N+](=O)[O-])cc([N+](=O)[O-])c1`, for which the inhibition was 28.1%.
In the case of `Cc1oc2cc(Br)c(O)c(Br)c2c1C(=O)c1ccccc1`, the inhibition is 12.7%.
As to `COC(=O)C(C)n1cnc2c(nnn2-c2ccc(F)cc2)c1=O` (centres undefined), the inhibition was -1.59%.
Then `S=c1nccc(-c2cc(Cl)sc2Cl)[nH]1`, with 2.58%; and `Cc1[nH]n(C)c(=O)c1C(=O)c1c(-c2c(Cl)cccc2Cl)noc1C`, with 77.1% (active); and `S=c1[nH]nc(-c2ccc(Cl)cc2)n1CC1CCCO1` (centres undefined), with -1.85%.
Then `COc1ccc(N(C(=O)c2snc(C(N)=O)c2N)C(C(=O)NC2CCCC2)c2ccc(C)o2)c(OC)c1` (centres undefined), with 5.96%; and `O=S(=O)(Nc1ccccn1)c1ccc(Oc2ccccc2)cc1`, with -0.988%.
Then `NC(=O)C[C@@H]1NC(=O)CNC(=O)c2cc([N+](=O)[O-])cc(I)c2NCCC(C(N)=O)NC1=O` (some centres undefined), with 1.58%; and `COc1cccc(NC(=O)CN(C)C(=O)c2ccccc2CCc2ccccc2)c1`, with 5.79%; and `O=C(CCNS(=O)(=O)c1cccs1)N1CCN(c2ccc(F)cc2)CC1`, with -0.494%.
Consider `COc1ccccc1OCCCCCCN1CCN(C)CC1`, for which the inhibition was -1.55%.
On to `Cc1cccc(C)c1NC(=S)N(Cc1cccnc1)Cc1ccccc1Cl`, for which the inhibition is 2.64%.
Then `O=C1c2cccc3c([N+](=O)[O-])ccc(c23)C(=O)N1CC1CCCO1` (centres undefined), with -70.4%; and `COC(=O)c1sc(-c2ccc(C(C)(C)C)cc2)cc1NC(=O)/C=C/C(=O)O`, with 88.1% (active).
As for `CCc1cc(CNC(=O)CC2C(=O)NCCN2Cc2ccccc2C(F)(F)F)on1` (centres undefined), the figure is -0.415%; as for `CC(Oc1cc2oc(=O)c3c(c2cc1Cl)CCCC3)C(=O)NCc1ccncc1` (centres undefined), 0.148%.
Then `CC(=O)N(Cc1cc(=O)[nH]c2ccccc12)c1ccc(C)cc1C`, with 2.74%; and `COc1cccc(/C=N/Nc2ncc(C(F)(F)F)cc2Cl)c1O`, with -2.37%; and `CCCCC(O)(CCCC)C(=O)NN(C(=O)CCl)c1ccccc1`, with 42.8% (active).
As for `CCOC(=O)C1Cn2c(nc3c(c2=O)C(C)(CC)Cc2ccccc2-3)S1` (centres undefined), the inhibition is -3.72%.
Consider `Cc1nn(C)cc1/C=C1\CCC/C(=C\c2cn(C)nc2C)C1=O`, for which the inhibition was 1.91%.
As for `O=C(Nc1ccc(Cl)cc1)C1c2cccc[n+]2CC(=O)N1Cc1ccc2c(c1)OCO2` (centres undefined), the figure is 36.5% (active); as for `CC1CC(C)(C)CC2(C1)NC(=O)N(CC(=O)Nc1nccs1)C2=O` (centres undefined), -1.2%; as for `O=C(NCCc1ccccc1)Oc1ccc(Cl)cc1`, 6.61%.
As for `O=C(CCCN=C1NS(=O)(=O)c2ccccc21)OCC(=O)c1ccc(F)c(F)c1`, the figure is 0.337%; as for `Oc1ccc(/C=N/NC2=NCCCCC2)c(O)c1`, -9.19%.
As for `CCCNC(=O)OC[C@H]1O[C@H](CCO/N=C/[C@@H](NS(=O)(=O)c2ccc(C)cc2)[C@H](C)/C=C/CC(=O)OC)C=C[C@@H]1Oc1ccc(OC)cc1`, the figure is 4.43%; as for `CCC(c1nnnn1Cc1ccco1)N(Cc1cc2cc(OC)ccc2[nH]c1=O)C1CCCCC1` (centres undefined), 30.6% (active).
With `COc1cccc(CNC(=O)C2CCCN(c3ncnc4c3nc3n4CCCCC3)C2)c1` (centres undefined), the inhibition was 3.28%.
As to `COC(=O)CC1=NN(c2ccccc2)C(=O)C1`, the inhibition was 76.6% (active).
As to `Cc1nn(Cc2ccccc2)c(C)c1NS(=O)(=O)c1ccccc1`, the inhibition was 1.17%.
As for `CCCCCCCCCCOC(=O)Cn1c(COc2cccc(OC)c2)[n+](C)c2ccccc21`, the inhibition was 51.1% (active).
Then `CN(C)c1ccc(C=C2C(=O)OC3(CCCC3)OC2=O)cc1`, with -3.67%; and `CCc1c(-c2ccccc2)nc(N)c(C#N)c1-c1cccs1`, with 4.71%; and `O=C(CCl)N(Cc1cccc([N+](=O)[O-])c1)c1cccc(Cl)c1`, with 88.1% (active).
As for `COC(=O)N(NC(=O)C(O)(C(C)C)C(C)C)c1ccccc1`, the figure is -3.28%; as for `COc1ccc(C2/C(=C(/O)c3ccccc3)C(=O)C(=O)N2C)c(OC)c1` (centres undefined), 1.48%; as for `COc1cc(/C(=C/c2ccccc2)c2ccccc2)c2c(c1)oc1ccccc12`, -0.274%.
Consider `CN(C)c1ccc(NC(=O)c2ccncc2)c2ccccc12`, for which the inhibition is 32.8% (active).
As for `CC1=NNC(=O)C1CCC(=O)N/N=C\c1ccc(Cl)c(Cl)c1` (centres undefined), the figure is 0.906%; as for `Cc1cc(C)c(C)c(S(=O)(=O)N[C@@H](C)C(=O)OC(C)C(=O)NC(N)=O)c1C` (some centres undefined), -2.04%; as for `Cc1cc(C)nc(Nc2cc([N+](=O)[O-])ccc2C)n1`, -2.26%.
On to `COc1ccccc1CN1CCCC(N2CCN(c3ccc(F)cc3)CC2)C1` (centres undefined), for which the inhibition is 1.51%.
Regarding `CC(Oc1cccc(Cl)c1)C(=O)NC1CC(C)(C)NC(C)(C)C1` (centres undefined), the inhibition was 1.06%.
As for `Cc1ccc(-n2c(=O)cc(N3CCN(Cc4ccccc4)CC3)[nH]c2=O)cc1`, the figure is -1.51%; as for `Cn1c2c(c(=O)n(C)c1=O)C(c1cccc(F)c1)C(C#N)=C(N)O2` (centres undefined), -1.55%.
Then `Cc1onc(-c2c(Cl)cccc2Cl)c1C(=O)c1c[nH]c(C(=O)NC2CC2)c1`, with 5.76%.
Turning to `COc1ccc(C(CCN(Cc2ccc(OC)c(OC)c2)C(=O)CCl)c2ccccc2)cc1` (centres undefined), the inhibition was 77.7% (active).
Take `Cc1ccc(CNC(=O)COc2ccc3c(c2)CCC3)cc1`: the inhibition was 1.94%.
Then `COc1ccc(NC(=O)CCCNC(=O)Cn2cnc3sc4c(c3c2=O)CCCC4)cc1OC`, with 1.78%; and `NC(=O)CC[C@@H]1NC(=O)[C@H](CO)NC(=O)c2cc([N+](=O)[O-])cc(I)c2NCC[C@@H](C(N)=O)NC1=O`, with 30.3% (active); and `O=C(CSc1nc2[nH]ncc2c(=O)[nH]1)Nc1ccc(F)cc1`, with -1.71%.
As for `Cc1cccc(OCc2ccc(C(=O)Nc3ccc(F)cc3)cc2)c1`, the figure is -2.68%; as for `Cc1[nH][nH]c(=O)c1C(c1ccc(-c2ccc(Cl)cc2)o1)c1c(C)[nH][nH]c1=O`, -2.86%.

(Values after PubChem BioAssay AID2221 (Broad Institute, 2009).)
